In ChEMBL document CHEMBL3988442, “University of Dundee, Small-Polar-MMV Screening Library” (2021):
Out of some 48,000 compounds screened, about 13,000 (27%) showed an effect of 50% or more. This is one part of the list.

test system: Wolbachia pipientis; assay: Anti-Wolbachia Cell-Based Screen; assay type: functional; set-up: scale not given: in the data most compounds retested in dose-response had high values; settings: 5 µM

Row | SMILES | Percent Effect
1 | O=C(CCC1CCN(C(=O)c2csnn2)CC1)NCc1cccc(Cl)c1 | -4.206%
2 | CN(C)S(=O)(=O)N1CCC(c2nnc(C(F)(F)F)o2)CC1 | 9.522%
3 | COc1ccc(OCc2nc(C(=O)N3CC[C@H](O)[C@@H](O)C3)co2)cc1 | -2.37%
4 | O=C(C1CCC1)N1CCC(=O)N(C2CC2)Cc2cc(F)ccc21 | 89.78%
5 | CN(Cc1nnc(C2CC2)n1C)C1CCN(CCc2cccs2)C1 (stereo not given) | 1.002%
6 | O=C(CCCNC(=O)C1CC1)Nc1cnn(-c2ccccc2Cl)c1 | 2.837%
7 | CC(NCc1ccc(C(C)(C)C)cc1)c1ccc(S(C)(=O)=O)cc1 (stereo not given) | 2.046%
8 | c1ccc2c(N3CCOCC3)cnnc2c1 | 28.28%
9 | CCc1nnc(CN2CCCC(c3cc(C(N)=O)[nH]n3)C2)o1 (stereo not given) | 123.6%
10 | OC1(CN2CCCC2)COCCN(c2ncnc3[nH]cnc23)C1 (stereo not given) | 9.273%
11 | O=C1CC(C(=O)Nc2nnc(-c3cccs3)[nH]2)c2ccccc2N1 (stereo not given) | -3.979%
12 | CN(C)CCNC(=O)Nc1cccc(C[S+]([O-])Cc2ccccc2)c1 (stereo not given) | -3.662%
13 | CN(C)C(=O)N1CCc2c(nnn2C)C1COCc1ccccc1 (stereo not given) | -4.916%
14 | Cc1nc2c(c(=O)n1C)CN(C(=O)C1CCCN(C(=O)N(C)C)C1)C2 (stereo not given) | 1.11%
15 | Cc1ccccc1OCC1CCCN(C(=O)CNC(=O)N(C)C)C1 (stereo not given) | 1.963%
16 | Cc1ncsc1CN1Cc2cn(C)nc2C(COCC2CC2)C1.O=C(O)C(F)(F)F.O=C(O)C(F)(F)F (stereo not given) | 13.37%
17 | Cc1ccc(C(=O)Nc2cn[nH]c2)cn1 | 2.995%
18 | Cc1cc(C)n(Cc2ccc(-c3noc(C(=O)NCCO)n3)cc2)n1 | 112.8%
19 | Cc1noc(-c2ccc(N(C)Cc3nccs3)nc2)n1 | -5.626%
20 | CC1CC2(CCN(C(=O)c3c[nH]cn3)CC2)c2ccccc21 (stereo not given) | 62.95%
21 | Cn1cnc(S(=O)(=O)N2C[C@H](OCC3CC3)[C@H]3OCCC[C@H]32)c1.O=C(O)C(F)(F)F | -7.803%
22 | CC1=N[C@@]2(CC[C@@H]3CN(C(=O)NCC(C)C)C[C@@H]32)C(=O)N1CC(C)C | 8.203%
23 | CCC(C)(N)c1nc(=O)c(C)c(C)[nH]1 (stereo not given) | -33.14%
24 | Cc1nn(C)c(C)c1C1CCCN1Cc1nc(C)c2ccccc2n1 (stereo not given) | 40.75%
25 | CCCC(=O)N1CCN(c2cc(-n3cnc(C)c3C)nc(C)n2)CC1 | -4.899%
26 | CCCc1nc(C(=O)N2CCN(S(=O)(=O)CC)CC2)cs1 | 13.9%
27 | CC(C)C(=O)N1CCCC2(C1)CN(c1nncs1)CCO2.O=C(O)C(F)(F)F (stereo not given) | 94.93%
28 | CC(C)c1nccn1-c1cncc(C2CCCN(C3CCCC3)C2)n1 (stereo not given) | 108%

Row | SMILES | Percent Effect
29 | CC(C(=O)N1CCN(CCOc2ccccc2)CC1)n1cncn1 (stereo not given) | -7.881%
30 | c1ncn(CC2CN(Cc3noc(C4CC4)n3)CCO2)n1 (stereo not given) | 0.6807%
31 | Cc1cc(C(O)CCNC(=O)COc2ccccc2C)c(C)o1 (stereo not given) | 9.318%
32 | COCCN1CCC(CNC(=O)Nc2ccc(F)c(Cl)c2)C1 (stereo not given) | -3.47%
33 | Cc1cc(N2CCN(C(=O)c3cc(Cl)c[nH]3)CC2)nc(C(C)C)n1 | -12.01%
34 | Cc1cccc(N2CCN(Cc3nc(CC4CC4)no3)CC2)n1 | -32.1%
35 | CCS(=O)(=O)N(C)C1CCN(C(=O)c2cccc(Cl)c2)CC1 | -7.301%
36 | CS(=O)(=O)N1C[C@@H](NC(=O)c2ccno2)[C@@H]2OCCC[C@@H]21 | 112.1%
37 | COc1ccccc1-c1cc(C(=O)N2CCCC2)c2cnn(C)c2n1 | 117.8%
38 | CN1CC2(CCN(Cc3cc(Cl)ccc3OCC(=O)O)CC2)OC1=O | -19.61%
39 | CCc1nc(C2CCCN2CCc2ccccn2)no1 (stereo not given) | 17.85%
40 | CCc1cn[nH]c1C1CCCN(C(=O)c2noc(C)c2COC)C1 (stereo not given) | -6.588%
41 | CCOc1ncccc1CNC(=O)NC1CCOc2ccccc21 (stereo not given) | 109.6%
42 | CCCn1ncc(C(=O)N2CCN(C3Cc4ccccc4C3)CC2)c1C | 1.653%
43 | Cc1nn(C)cc1S(=O)(=O)NCC(c1ccccc1)N1CCCCCC1.Cl (stereo not given) | 112.3%
44 | O=C(CCC1CCCC1)N1CCC(c2ncc3c(n2)CCNC3)CC1 | -4.401%
45 | CCN(CC)S(=O)(=O)c1cc(NC(=O)CCc2cscn2)ccc1C | -4.761%
46 | CCC(c1nc(C(C)C)nn1-c1ccccn1)n1cccn1 (stereo not given) | 8.011%
47 | c1cnc2nc(N3CCc4c(ncn4C4CC4)C3)ccc2n1 | 1.111%
48 | CC(C)N1c2sc(-c3ccsc3)nc2CC1C(=O)NC1CC1 (stereo not given) | 38.95%
49 | Cc1cccc(N2CCc3ncnc(C4CC4)c3CC2)n1.O=C(O)C(F)(F)F | -0.7923%
50 | O=C(Cc1cccs1)N1CCC2(CCCN(CC3CCOCC3)C2)C1 (stereo not given) | -3.748%
51 | O=C(O)C(F)(F)F.O=S(=O)(c1cccs1)N1Cc2nc(CN3CCCCC3)oc2C1 | 109.1%
52 | CC(C)N1C[C@@H](F)[C@@H](OCc2nc3ncccc3[nH]2)C1 | -12.53%
53 | O=C(CN1CCCCCC1)N1CCc2nnc(C3CCCNC3)n2CC1 (stereo not given) | 109%
54 | CCOC(=O)c1c(NC(=O)C2CCN(C(C)=O)CC2)sc(C)c1CC | 114.1%
55 | CCN(CC)S(=O)(=O)c1ccc(CNC(=O)c2cc(C)on2)cc1 | 15.58%
